Results as given in PubChem BioAssay (NCI).
This is part of a sample that, as a whole, favours compounds with a hit. Of some 83,000 tested, about 20% had one in any assay.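 Treatment: one concentration, 48 hours, 96-well format. Scoring: percent growth, with anything below 10 considered active.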 A number with no mark means an inactive call. Active and inactive are the calls of the source.

Assays:
Experiment in all cases: NCI-60 one-dose screen, 48 h (100 = growth as untreated, 0 = no growth, -100 = all killed)
Conditions in all cases: 10 µM unless noted
SR leukemia = system: SR leukemia
RPMI-8226 leukemia = system: RPMI-8226 leukemia
OVCAR-8 ovarian = system: OVCAR-8 ovarian
OVCAR-5 ovarian = system: OVCAR-5 ovarian
OVCAR-4 ovarian = system: OVCAR-4 ovarian
SK-OV-3 ovarian = system: SK-OV-3 ovarian
IGROV1 ovarian = system: IGROV1 ovarian
OVCAR-3 ovarian = system: OVCAR-3 ovarian
HS 578T breast = system: HS 578T breast
NCI/ADR-RES ovarian = system: NCI/ADR-RES ovarian
T-47D breast = system: T-47D breast
BT-549 breast = system: BT-549 breast
MDA-MB-435 melanoma = system: MDA-MB-435 melanoma
SW-620 colon = system: SW-620 colon
MCF7 breast = system: MCF7 breast
HCT-116 colon = system: HCT-116 colon
HCC-2998 colon = system: HCC-2998 colon
KM12 colon = system: KM12 colon

Compound	growth (SR leukemia)	growth (RPMI-8226 leukemia)	growth (OVCAR-8 ovarian)	growth (OVCAR-5 ovarian)	growth (OVCAR-4 ovarian)	growth (SK-OV-3 ovarian)	growth (IGROV1 ovarian)	growth (OVCAR-3 ovarian)	growth (HS 578T breast)	growth (NCI/ADR-RES ovarian)	growth (T-47D breast)	growth (BT-549 breast)	growth (MDA-MB-435 melanoma)	growth (SW-620 colon)	growth (MCF7 breast)	growth (HCT-116 colon)	growth (HCC-2998 colon)	growth (KM12 colon)
c1ccc2c(c1)Oc1ccccc1C2C1c2ccccc2Oc2ccccc21	86.3%	103%	101%	89.7%	84%	105%	91.5%	98.4%	99.6%	95.3%	81.4%	106%	99.4%	97.7%	95.4%	84.2%	99.9%	95.2%
COc1ccc(N=C2NN=C(c3ccc(F)cc3)CS2)cc1OC	53%	74.4%	105%	85.7%	103%	104%	-11.7% (active)	96.6%	110%	97.6%	86.7%	108%	83.3%	98.6%	104%	96.1%	98.1%	99.2%
CCOC(=O)CC(C#N)(CC(=O)OCC)C(=O)OCC	100%	96.1%	88.8%	99.9%	104%	117%	118%	112%	117%	106%	105%	106%	94.8%	108%	101%	102%	109%	106%
CN(C)CCCNC(=O)C(c1ccccc1)c1ccccc1	105%	101%	102%	111%	118%	112%	117%	113%	110%	97.7%	87.9%	106%	108%	100%	96.3%	94.3%	99.1%	111%
COc1cc(C(=O)N2CCN(C(=O)c3ccco3)CC2)c(N)cc1OCc1ccccc1	86.5%	71.9%	99.8%	107%	92.9%	113%	-5.4% (active)	105%	91.9%	102%	97.1%	105%	113%	105%	93.1%	93.3%	125%	103%
COc1ncc(-c2ccc3ncnc(Nc4cccc(Cl)c4)c3c2)cc1NS(=O)(=O)CCN1CCOCC1	9.25% (active)	12.7%	16.9%	6.39% (active)	33.1%	-25.9% (active)	-36.9% (active)	5.82% (active)	-21.1% (active)	30.1%	-10.6% (active)	-4.07% (active)	11.8%	29.5%	7.16% (active)	29.7%	18.9%	26%
CN(C)C/C=C/C(=O)Nc1cc2c(Nc3cccc(Cl)c3F)ncnc2cc1OCCOC(F)F	51.6%	58.6%	34.7%	29.7%	27.9%	-0.955% (active)	-21.7% (active)	23.9%	11.2%	32.9%	-4.28% (active)	41%	15.4%	31%	35.1%	25.7%	68.3%	80.7%
COc1cc(NC(=O)c2cc3ccccc3nc2Nc2ccc(F)cc2)cc(OC)c1OC	35.7%	29.8%	43.3%	68.8%	47.7%	72.8%	54.5%	36.2%	75.5%	39.7%	22.1%	30.7%	27%	54.4%	24.2%	35.8%	65.9%	42.7%
COc1ccc(-c2nc3sccn3c2-c2ccnc(NCCCNS(=O)(=O)c3ccc(F)cc3)n2)cc1	14.8%	5.74% (active)	6.98% (active)	77%	17.1%	39.5%	16.3%	20.9%	32.5%	-5.58% (active)	-12.7% (active)	10%	14.1%	23.2%	11.6%	8.56% (active)	52%	9.82% (active)
CCOC(=O)/C=C\C(=O)NC(N)=O	97.3%	98.5%	104%	113%	120%	95.9%	104%	110%	102%	106%	89.1%	100%	106%	107%	96.3%	86.4%	95.2%	106%
Cc1cc(C)c2c(=O)[nH]c(SCC(=O)Nc3cccc(S(=O)(=O)N(C)C)c3)nc2n1	70.8%	87.5%	106%	97.4%	105%	103%	40.6%	111%	122%	105%	92.4%	103%	105%	105%	97.4%	97.1%	106%	112%
CC/C=C\C[C@H](O)C/C=C1/C(=O)C(Cl)=C[C@@H]1C/C=C\CCCC(=O)O	10.9%	14.7%	10.9%	97.1%	63.2%	99.7%	82.7%	28.9%	75.9%	57.1%	56.9%	58.5%	19.3%	2.12% (active)	26.3%	-88.6% (active)	76.4%	46.4%
O=C(Nc1cccc(C(F)(F)F)c1)Nc1ccc(OCc2nnc(-c3ccccc3)o2)c(F)c1	5.85% (active)	2.02% (active)	38.5%	50.9%	34.5%	69.1%	45.9%	15.6%	39.2%	37%	21.1%	29.6%	49.4%	28.7%	24.8%	14.6%	64.3%	12.2%
CC(=O)C1CCC(C)=CC1=O (stereo unspecified)	101%	100%	100%	103%	107%	100%	102%	108%	122%	95.6%	90.2%	93.3%	103%	103%	88.4%	103%	103%	110%
O=S(=O)(NCCNc1nccc(-c2c(-c3ccccc3)nc3sccn23)n1)c1ccc(O)cc1	18.2%	52.8%	40.8%	87.1%	56.5%	65.3%	22%	38.9%	64.6%	85.5%	41.2%	48.9%	10.5%	30%	18.5%	21.5%	64.9%	21.6%
O=S(=O)(NCCCNc1cc(-c2cn(-c3ccccc3)nc2-c2cccc(O)c2)ccn1)c1ccc(Cl)cc1	4.43% (active)	8.7% (active)	20.4%	37%	34.7%	33.1%	27.5%	26.6%	5.52% (active)	23.7%	8.59% (active)	11.7%	16.4%	15.6%	11%	15%	-44.9% (active)	12.5%
CN(C)c1ccc(/C=C\N=Nc2ccc(Br)cc2)cc1	21%	50.2%	46.5%	76.6%	65%	92.8%	66.7%	67.9%	102%	52.3%	37.1%	69.1%	41.7%	29.5%	36.8%	50.6%	83%	29.6%
